Experiment [1] has as its target Ribosomal protein S6 kinase alpha-6 (Homo sapiens) (UniProt Q9UK32). The conditions noted are these: at 1 µM.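 Also: each value is a mean inhibition of RSK4 from a GSK PKIS panel screen.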
Experiment [2] concerns the target T1, Serine/threonine-protein kinase Sgk1 (Homo sapiens) (UniProt O00141).
T1 sequence (whole entry): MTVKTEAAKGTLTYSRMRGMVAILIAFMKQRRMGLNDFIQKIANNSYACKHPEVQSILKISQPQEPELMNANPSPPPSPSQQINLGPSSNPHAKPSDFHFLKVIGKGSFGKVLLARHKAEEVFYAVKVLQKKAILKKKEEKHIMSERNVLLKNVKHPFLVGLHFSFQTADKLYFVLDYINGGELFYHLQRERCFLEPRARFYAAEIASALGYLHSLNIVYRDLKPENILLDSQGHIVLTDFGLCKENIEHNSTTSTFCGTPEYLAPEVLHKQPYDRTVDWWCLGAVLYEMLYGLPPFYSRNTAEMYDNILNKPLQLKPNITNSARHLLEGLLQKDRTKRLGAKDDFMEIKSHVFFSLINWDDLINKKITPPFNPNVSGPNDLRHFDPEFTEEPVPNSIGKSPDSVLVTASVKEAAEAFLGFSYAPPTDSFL
The conditions noted are these: at 0.1 µM.

In experiment [3] the target is T1, Serine/threonine-protein kinase Sgk1 (Homo sapiens). Conditions: at 1 µM.
The target of experiment [4] is T2, Serine/threonine-protein kinase Sgk2 (Homo sapiens) (UniProt Q9HBY8).
T2 sequence (whole entry): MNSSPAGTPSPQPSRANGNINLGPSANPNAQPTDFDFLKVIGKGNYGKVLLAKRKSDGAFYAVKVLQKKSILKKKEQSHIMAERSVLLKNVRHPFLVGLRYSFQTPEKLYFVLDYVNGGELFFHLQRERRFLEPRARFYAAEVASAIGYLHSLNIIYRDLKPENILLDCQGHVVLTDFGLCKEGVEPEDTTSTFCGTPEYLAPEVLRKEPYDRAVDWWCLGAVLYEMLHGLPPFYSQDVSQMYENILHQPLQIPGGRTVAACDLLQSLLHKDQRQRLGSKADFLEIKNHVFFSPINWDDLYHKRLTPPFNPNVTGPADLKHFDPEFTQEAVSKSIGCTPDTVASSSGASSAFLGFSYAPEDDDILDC
The conditions noted are these: at 0.1 µM.

Experiment [5] addresses T2, Serine/threonine-protein kinase Sgk2 (Homo sapiens). Conditions: at 1 µM.
Experiment [6] addresses T3, Serine/threonine-protein kinase Sgk3 (Homo sapiens) (UniProt Q96BR1).
T3 sequence (whole entry): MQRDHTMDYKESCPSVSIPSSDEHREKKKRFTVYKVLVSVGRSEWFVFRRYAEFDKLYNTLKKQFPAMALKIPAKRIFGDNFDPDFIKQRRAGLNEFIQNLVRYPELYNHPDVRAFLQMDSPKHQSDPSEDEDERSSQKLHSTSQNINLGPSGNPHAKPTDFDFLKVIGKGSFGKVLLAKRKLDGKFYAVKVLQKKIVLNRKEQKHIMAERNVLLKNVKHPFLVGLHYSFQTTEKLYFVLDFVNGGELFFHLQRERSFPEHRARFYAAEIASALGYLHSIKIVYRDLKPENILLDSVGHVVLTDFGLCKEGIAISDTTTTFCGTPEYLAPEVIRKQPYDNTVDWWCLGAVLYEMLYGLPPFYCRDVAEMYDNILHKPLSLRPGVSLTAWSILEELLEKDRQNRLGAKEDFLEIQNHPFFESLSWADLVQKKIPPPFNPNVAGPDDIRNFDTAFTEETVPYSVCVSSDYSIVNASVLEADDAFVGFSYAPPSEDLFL
Conditions: at 0.1 µM.

The target of experiment [7] is T3, Serine/threonine-protein kinase Sgk3 (Homo sapiens). Conditions: at 1 µM.
The target in experiment [8] is 5'-AMP-activated protein kinase catalytic subunit alpha-1 (Homo sapiens) (UniProt Q13131). The conditions noted are these: at 0.1 µM.
Chain of 5'-AMP-activated protein kinase catalytic subunit alpha-1 (Homo sapiens) (Q13131 whole entry, looked up): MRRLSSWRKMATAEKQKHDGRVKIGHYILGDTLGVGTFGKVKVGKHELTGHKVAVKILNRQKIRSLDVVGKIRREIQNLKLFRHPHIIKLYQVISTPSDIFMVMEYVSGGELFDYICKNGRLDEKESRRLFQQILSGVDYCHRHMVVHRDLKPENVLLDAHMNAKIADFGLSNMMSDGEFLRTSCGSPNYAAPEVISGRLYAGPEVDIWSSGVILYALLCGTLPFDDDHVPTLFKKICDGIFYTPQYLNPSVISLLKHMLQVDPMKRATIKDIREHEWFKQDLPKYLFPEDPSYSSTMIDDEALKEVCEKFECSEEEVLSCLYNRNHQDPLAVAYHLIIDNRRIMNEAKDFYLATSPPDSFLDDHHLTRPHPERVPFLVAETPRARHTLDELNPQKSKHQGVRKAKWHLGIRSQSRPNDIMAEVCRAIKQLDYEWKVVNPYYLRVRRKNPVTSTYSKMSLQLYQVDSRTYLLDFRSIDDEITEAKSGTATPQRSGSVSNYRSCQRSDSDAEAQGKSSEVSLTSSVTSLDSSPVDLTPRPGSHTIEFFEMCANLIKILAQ
The target is the same in experiment [9]. The conditions noted are these: at 1 µM.
Experiment [10] deals with 5'-AMP-activated protein kinase catalytic subunit alpha-2 (Homo sapiens) (UniProt P54646). The conditions noted are these: at 0.1 µM.
Chain of 5'-AMP-activated protein kinase catalytic subunit alpha-2 (Homo sapiens) (P54646 whole entry, looked up): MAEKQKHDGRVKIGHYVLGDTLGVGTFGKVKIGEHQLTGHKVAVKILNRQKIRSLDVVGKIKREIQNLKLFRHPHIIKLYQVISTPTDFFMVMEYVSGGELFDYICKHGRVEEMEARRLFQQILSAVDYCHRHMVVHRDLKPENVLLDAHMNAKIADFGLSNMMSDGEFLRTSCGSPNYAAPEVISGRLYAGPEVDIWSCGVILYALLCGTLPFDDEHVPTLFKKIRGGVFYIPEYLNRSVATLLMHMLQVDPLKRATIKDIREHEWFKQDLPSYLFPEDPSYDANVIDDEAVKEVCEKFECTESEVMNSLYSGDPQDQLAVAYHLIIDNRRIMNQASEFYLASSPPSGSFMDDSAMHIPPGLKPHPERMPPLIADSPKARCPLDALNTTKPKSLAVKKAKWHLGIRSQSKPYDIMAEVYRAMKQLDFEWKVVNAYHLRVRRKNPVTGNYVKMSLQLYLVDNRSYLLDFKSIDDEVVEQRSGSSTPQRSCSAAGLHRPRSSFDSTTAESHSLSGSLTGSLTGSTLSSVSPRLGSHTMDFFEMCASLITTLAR
The target is the same in experiment [11]. Conditions: at 1 µM.
Experiment [12] addresses T4, NUAK family SNF1-like kinase 1 (Homo sapiens) (UniProt O60285).
T4 sequence (whole entry): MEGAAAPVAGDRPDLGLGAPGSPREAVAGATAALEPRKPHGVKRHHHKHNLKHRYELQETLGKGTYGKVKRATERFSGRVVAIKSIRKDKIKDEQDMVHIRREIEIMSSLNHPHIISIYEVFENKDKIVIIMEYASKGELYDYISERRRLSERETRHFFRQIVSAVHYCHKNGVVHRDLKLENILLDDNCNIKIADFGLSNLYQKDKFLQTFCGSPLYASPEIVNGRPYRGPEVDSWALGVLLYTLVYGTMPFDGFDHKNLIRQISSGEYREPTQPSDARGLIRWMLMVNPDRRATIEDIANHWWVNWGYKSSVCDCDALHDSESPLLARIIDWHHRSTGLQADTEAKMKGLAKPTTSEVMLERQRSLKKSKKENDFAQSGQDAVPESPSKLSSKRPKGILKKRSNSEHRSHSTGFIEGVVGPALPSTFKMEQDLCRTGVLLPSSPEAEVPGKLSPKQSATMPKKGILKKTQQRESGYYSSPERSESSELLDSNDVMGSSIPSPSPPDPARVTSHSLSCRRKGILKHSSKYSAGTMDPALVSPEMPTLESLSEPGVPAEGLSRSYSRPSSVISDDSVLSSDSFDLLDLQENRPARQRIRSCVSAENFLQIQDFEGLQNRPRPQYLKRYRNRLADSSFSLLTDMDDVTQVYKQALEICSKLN
The conditions noted are these: at 0.1 µM.

Experiment [13] has as its target T4, NUAK family SNF1-like kinase 1 (Homo sapiens). The conditions noted are these: at 1 µM.
The target in experiment [14] is T5, Serine/threonine-protein kinase BRSK1 (Homo sapiens) (UniProt Q8TDC3).
T5 sequence (whole entry): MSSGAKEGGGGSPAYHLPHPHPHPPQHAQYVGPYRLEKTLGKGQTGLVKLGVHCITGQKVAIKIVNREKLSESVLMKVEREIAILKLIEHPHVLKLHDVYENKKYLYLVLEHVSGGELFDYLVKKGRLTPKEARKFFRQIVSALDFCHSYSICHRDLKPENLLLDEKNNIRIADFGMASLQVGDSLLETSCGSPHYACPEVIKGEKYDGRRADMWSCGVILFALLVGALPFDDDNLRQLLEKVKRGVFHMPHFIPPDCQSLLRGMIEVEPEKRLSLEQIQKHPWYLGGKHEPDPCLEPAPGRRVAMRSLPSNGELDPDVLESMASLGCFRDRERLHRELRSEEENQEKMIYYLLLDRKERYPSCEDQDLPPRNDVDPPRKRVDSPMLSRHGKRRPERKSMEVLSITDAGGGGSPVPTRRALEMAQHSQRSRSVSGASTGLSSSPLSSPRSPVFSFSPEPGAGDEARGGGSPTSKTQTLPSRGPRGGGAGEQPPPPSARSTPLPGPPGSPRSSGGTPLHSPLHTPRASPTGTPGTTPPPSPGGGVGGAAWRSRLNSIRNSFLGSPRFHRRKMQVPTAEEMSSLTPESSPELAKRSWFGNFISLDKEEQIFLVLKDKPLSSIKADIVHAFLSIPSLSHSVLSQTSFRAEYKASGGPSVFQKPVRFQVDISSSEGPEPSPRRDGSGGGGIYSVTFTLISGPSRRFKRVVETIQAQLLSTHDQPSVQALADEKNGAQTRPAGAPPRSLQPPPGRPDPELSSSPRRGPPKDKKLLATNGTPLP
The conditions noted are these: at 0.1 µM.

Experiment [15] deals with T5, Serine/threonine-protein kinase BRSK1 (Homo sapiens). The conditions noted are these: at 1 µM.
In experiment [16] the target is T6, Serine/threonine-protein kinase BRSK2 (Homo sapiens) (UniProt Q8IWQ3).
T6 sequence (whole entry): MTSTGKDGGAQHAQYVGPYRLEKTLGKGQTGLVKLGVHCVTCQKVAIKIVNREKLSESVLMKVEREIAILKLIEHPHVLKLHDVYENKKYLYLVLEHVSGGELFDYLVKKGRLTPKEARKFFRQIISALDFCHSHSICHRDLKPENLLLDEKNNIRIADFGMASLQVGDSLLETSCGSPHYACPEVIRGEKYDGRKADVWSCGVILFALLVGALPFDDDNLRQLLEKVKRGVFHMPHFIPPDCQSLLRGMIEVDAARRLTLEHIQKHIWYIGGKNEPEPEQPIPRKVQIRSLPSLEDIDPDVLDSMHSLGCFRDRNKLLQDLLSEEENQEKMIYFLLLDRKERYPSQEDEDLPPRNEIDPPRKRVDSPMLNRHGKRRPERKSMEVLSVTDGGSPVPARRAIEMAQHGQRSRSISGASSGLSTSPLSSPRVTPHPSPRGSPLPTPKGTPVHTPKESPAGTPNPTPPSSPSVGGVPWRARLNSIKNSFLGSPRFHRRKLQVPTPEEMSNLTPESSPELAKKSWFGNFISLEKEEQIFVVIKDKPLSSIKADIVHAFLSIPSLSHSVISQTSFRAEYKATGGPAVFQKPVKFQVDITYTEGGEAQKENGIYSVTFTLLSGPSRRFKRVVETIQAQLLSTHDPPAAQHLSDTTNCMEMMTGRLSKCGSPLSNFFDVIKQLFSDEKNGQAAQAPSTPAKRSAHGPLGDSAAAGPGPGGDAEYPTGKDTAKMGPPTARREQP
Conditions: at 0.1 µM.

The target in experiment [17] is T6, Serine/threonine-protein kinase BRSK2 (Homo sapiens). Conditions: at 1 µM.
In experiment [18] the target is Calcium/calmodulin-dependent protein kinase type 1D (Homo sapiens) (UniProt Q8IU85). The conditions noted are these: at 0.1 µM.
Chain of Calcium/calmodulin-dependent protein kinase type 1D (Homo sapiens) (Q8IU85 whole entry, looked up): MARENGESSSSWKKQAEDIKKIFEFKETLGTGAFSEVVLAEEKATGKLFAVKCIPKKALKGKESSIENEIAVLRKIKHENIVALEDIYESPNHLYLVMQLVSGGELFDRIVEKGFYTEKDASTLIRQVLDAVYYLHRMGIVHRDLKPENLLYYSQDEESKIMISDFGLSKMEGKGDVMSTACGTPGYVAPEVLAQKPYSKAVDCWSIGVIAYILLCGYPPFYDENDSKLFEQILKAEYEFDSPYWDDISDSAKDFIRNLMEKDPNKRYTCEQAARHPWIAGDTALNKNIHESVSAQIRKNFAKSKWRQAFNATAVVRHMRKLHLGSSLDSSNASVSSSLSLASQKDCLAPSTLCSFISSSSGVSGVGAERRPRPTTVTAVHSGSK
Experiment [19] has the same target. Conditions: at 1 µM.
Experiment [20] concerns the target Calcium/calmodulin-dependent protein kinase type II subunit alpha (Homo sapiens) (UniProt Q9UQM7). Conditions: at 0.1 µM.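 Also: reported values are averages (mean inhibition of CAMK2A).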

SMILES strings stand for the structures.

Chain of Calcium/calmodulin-dependent protein kinase type II subunit alpha (Homo sapiens) (Q9UQM7 whole entry): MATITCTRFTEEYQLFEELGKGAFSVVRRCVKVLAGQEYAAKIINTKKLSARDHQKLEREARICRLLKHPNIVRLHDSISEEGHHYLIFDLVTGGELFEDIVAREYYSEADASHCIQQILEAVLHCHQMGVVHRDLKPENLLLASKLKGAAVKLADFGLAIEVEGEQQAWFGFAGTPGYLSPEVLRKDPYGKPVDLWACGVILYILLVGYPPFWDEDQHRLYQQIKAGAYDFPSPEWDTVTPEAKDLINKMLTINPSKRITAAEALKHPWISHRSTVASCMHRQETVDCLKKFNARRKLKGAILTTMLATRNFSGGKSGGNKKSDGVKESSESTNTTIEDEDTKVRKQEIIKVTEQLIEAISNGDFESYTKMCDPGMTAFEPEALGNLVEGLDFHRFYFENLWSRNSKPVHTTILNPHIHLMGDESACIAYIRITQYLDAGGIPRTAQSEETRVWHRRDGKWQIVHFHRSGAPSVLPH
Chain of Ribosomal protein S6 kinase alpha-6 (Homo sapiens) (Q9UK32 whole entry): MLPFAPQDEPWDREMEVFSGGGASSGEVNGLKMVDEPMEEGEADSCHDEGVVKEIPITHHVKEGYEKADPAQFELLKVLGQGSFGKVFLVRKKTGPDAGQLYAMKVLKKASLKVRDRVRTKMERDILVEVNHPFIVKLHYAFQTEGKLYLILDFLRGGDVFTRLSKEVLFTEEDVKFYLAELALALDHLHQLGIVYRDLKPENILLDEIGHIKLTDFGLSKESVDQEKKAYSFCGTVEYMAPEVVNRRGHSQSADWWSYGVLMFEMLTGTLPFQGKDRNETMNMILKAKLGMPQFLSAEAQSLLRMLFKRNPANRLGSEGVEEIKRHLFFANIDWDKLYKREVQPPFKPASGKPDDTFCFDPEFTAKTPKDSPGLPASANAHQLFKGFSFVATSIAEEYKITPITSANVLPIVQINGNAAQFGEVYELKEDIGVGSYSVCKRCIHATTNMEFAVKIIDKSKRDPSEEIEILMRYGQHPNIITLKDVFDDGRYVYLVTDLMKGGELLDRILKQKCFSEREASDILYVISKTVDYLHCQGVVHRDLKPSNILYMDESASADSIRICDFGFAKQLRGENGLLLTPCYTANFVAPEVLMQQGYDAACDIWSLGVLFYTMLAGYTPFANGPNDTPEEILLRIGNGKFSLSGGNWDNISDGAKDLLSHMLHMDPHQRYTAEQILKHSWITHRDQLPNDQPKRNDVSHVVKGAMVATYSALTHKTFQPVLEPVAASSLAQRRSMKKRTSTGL

Consider `OCc1ccc(-c2nc(-c3ccccn3)c(-c3ccc4c(c3)OCO4)[nH]2)cc1`, for which the inhibition in [1] stood at 2.9%; in [2], 3.65%; in experiment [3] it was 0.91%; in experiment [4], 1.37%; in experiment [5], 1.29%; in experiment [6], 3.28%. Further, the inhibition came to 2.86% in [7]; 3.68% in experiment [8]; 2.81% in experiment [9]; 2.09% in experiment [10]; 4.26% in [11]; 3.72% in [12]. In addition, the inhibition in [13] turned out to be 5.56%; in experiment [14], 2.53%; in [15], 1.5%; in [16] it was 2%; in experiment [17], 0.59%; in experiment [18] it was 0.54%. Moreover, the inhibition in experiment [19] amounted to 0.26%; in experiment [20], 4.98%.
As for `Nc1nccc(-c2c(-c3ccc(F)cc3)nn3cc(C(F)(F)F)ccc23)n1`, the inhibition was -1.48% in [1]; 1.36% in [2]; 0.06% in experiment [3]; 2.28% in [4]; -4.03% in experiment [5]; 3.01% in experiment [6]. The inhibition in [7] is -3.28%; in experiment [8], -1.23%; in [9], -0.36%; in experiment [10], 0.94%; in experiment [11] it was 0.34%; in experiment [12], 0.16%. Besides, the inhibition in experiment [13] was -3%; in experiment [14], -0.37%; in experiment [15], 0.47%; in [16] it was 0.15%; in experiment [17], -0.77%; in [18], -1.67%. Further, the inhibition in experiment [19] was -2.05%; in experiment [20], 0.49%.
For the compound `ON=C1CCc2cc(-c3nc(C4CCNCC4)[nH]c3-c3ccncc3)ccc21`, the inhibition in experiment [1] was -0.49%; in [2], 0.64%; in experiment [3] it was 0.87%; in experiment [4] it was -0.56%; in experiment [5], -1.29%; in experiment [6] it was -1.46%. The inhibition is -0.07% in [7]; -0.26% in experiment [8]; -1.59% in experiment [9]; -1.32% in [10]; 2.64% in experiment [11]; 0.54% in experiment [12]. For the same compound, the inhibition in experiment [13] was 1.89%; in experiment [14], 1.34%; in experiment [15], 0.41%; in experiment [16], -0.35%; in [17], 1.99%; in [18], 0.14%. Further, the results for the inhibition in experiment [19] and in [20] were 11.8% and 1.63%, respectively.

Values taken from ChEMBL document CHEMBL1961873, “Compounds: GSK PKIS; Assays: Nanosyn kinase panel” (2012).
